Assay results from PubChem BioAssay AID602382 (Sanford-Burnham Center for Chemical Genomics, 2012).
The other results are listed elsewhere or left out. Calls of active or inactive are those of the source. No rule for the calls is given here.

Assay: beacon detection-step fluorescence artefacts – biochemical, fluorescent molecular beacon, artefact control for DNMT1 inhibitor project, dose response (AID 602382)
Details: spectral interference counter-screen

Question: For `O=C(CSc1nc2ccccc2c(=O)[nH]1)Nc1nc(-c2ccc(Br)cc2)cs1`, which IC50 is on record?
Answer: > 99 µM (inactive)

Question: Which IC50 does the source give for `CCOC(=O)C(NC(=O)CC(C)C)(Nc1sc2c(c1C(N)=O)CCCC2)C(F)(F)F` (stereo not given) here?
Answer: > 99 µM (inactive)

Question: Which IC50 does the source give for `O=C(Oc1ccc(-c2nc(-c3ccccn3)no2)cc1)c1ccccc1` here?
Answer: > 99 µM (inactive)

Question: For `Cc1ccccc1NC(=O)CN1C(=O)N/C(=C\c2cccn2-c2cccc(C(=O)O)c2)C1=O`, which IC50 is on record?
Answer: > 99 µM (inactive)

Question: Which IC50 does the source give for `NC(CSC(c1ccccc1)(c1ccccc1)c1ccc(-c2ccccc2)cc1)C(=O)O` (stereo not given) here?
Answer: > 99 µM (inactive)

Question: For `COc1ccc(Cc2nnc(NC(=O)Cc3cccs3)s2)cc1`, which IC50 is on record?
Answer: > 99 µM (inactive)

Question: Which IC50 does the source give for `O=C(COc1ccc(/C=N/NC(=O)c2ccc(O)cc2)cc1)Nc1ccc([N+](=O)[O-])cc1` here?
Answer: > 99 µM (inactive)

Question: For `COc1ccc(Br)cc1/C=N/Nc1ccc(S(=O)(=O)Nc2ccccc2C(=O)O)cc1[N+](=O)[O-]`, which IC50 is on record?
Answer: > 99 µM (inactive)

Question: Which IC50 does the source give for `Cc1ccc(/C=C/C(=O)Nc2ccc([N+](=O)[O-])c(NC(=O)/C=C/c3ccc(C)o3)c2)o1` here?
Answer: > 99 µM (inactive)

Question: Which IC50 does the source give for `COc1ccc(C(=O)/C=C/c2ccc(-c3ccccc3)cc2)cc1CSCC(=O)O` here?
Answer: > 99 µM (inactive)
